# Test results published in PubChem BioAssay AID620 (Sanford-Burnham Center for Chemical Genomics, 2007).
# Hit rate of the full screen: of about 87,000 compounds, about 360 (0.41%) were called active. Many of the other results were omitted from the sample, so actives are more common in it than they were. A number with no mark means an inactive call. No stated cut-off is given here; in the data, active means cytotoxicity above about 50%; inactive means the rest.
# Experiment: cytotoxicity in HT1080 fibrosarcoma cells, cell-based, fluorescence readout (AID 620);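 further: cells exposed to compound overnight then 4 h with Alamar Blue; 0% = vehicle DMSO and 100% = killing control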
# Conditions: HT1080 viability, at 10 µM, active compounds read high
row,Structure (SMILES),cytotoxicity
1,CCn1ncc(C2=NOC(C(=O)NCc3ccccc3)C2)c1C (stereo not given),53.9% (active)
2,CCCCc1ccc(-c2nc(N)n[nH]2)cc1,5.5%
3,CC(CN1CCOCC1)C(=O)c1ccccc1 (stereo not given),-9.8%
4,COc1ccc(-n2nnnc2-c2cccnc2)cc1,-4.2%
5,CCOC(=O)c1c(C)[nH]c(C)c1C(=O)CSc1nnc(-c2ccc(OC(F)F)cc2)o1,0.8%
6,OCCN1CCN(Cc2cc(Cl)c3cccnc3c2O)CC1,-4.1%
7,Cc1ccc(C(=O)N2CCN(c3cccc(Cl)c3)CC2)cc1C,-5.4%
8,CCOc1ccc(-c2nnc3n2N=C(c2ccc(OC)cc2)CS3)cc1,11.5%
9,CC1=CC(C)(C)Nc2ccc(OC(=O)c3cccnc3)cc21,14.7%
10,O=C(CCl)Nc1cc(-c2ccccc2)nn1-c1ccccc1,54.1% (active)
11,O=C(O)C1C2CCC(O2)C1C(=O)Nc1cnn(Cc2ccccc2)c1 (stereo not given),13%
12,Cc1ccc(C)c(N2CCN(C(=O)c3ccc(CS(=O)(=O)c4ccccc4C)o3)CC2)c1,34%
13,Cc1ccc(C)c(CN2C(=O)C3(OCCCO3)c3ccccc32)c1,-5.2%
14,CCCNC(=O)C1CN(S(=O)(=O)c2ccccc2)CCN1S(=O)(=O)c1ccccc1 (stereo not given),3.1%
15,Cc1cccc(-c2nnc3n2N=C(c2ccccc2)CS3)c1,5.5%
16,N#CC1=C(N)C(C#N)(C#N)[C@H](c2ccoc2)[C@H]2CN(Cc3ccccc3)CC=C12,66.1% (active)
17,Cc1ccc(S(=O)(=O)O/N=C2\CCCc3ccccc32)cc1,9.9%
18,O=C1CC(c2cccs2)c2cc3c(cc2N1)OCCO3 (stereo not given),-3.6%
19,COc1ccc(OC)c(S(=O)(=O)Nc2cc(OC)c(Cl)cc2OC)c1,9.8%
20,COc1ccc(C2=Nn3c(nnc3-c3ccccc3OC)SC2)cc1OC,56.1% (active)
21,COc1ccc(C(=O)c2ccc(OC)c(N)c2)cc1N,53.8% (active)
22,COc1ccc(S(=O)(=O)N2N=C(C)Oc3ccccc3C2=O)cc1,60.3% (active)

row,Structure (SMILES),cytotoxicity
1,CCC(C)NC(=O)CNS(=O)(=O)c1ccc(C)cc1 (stereo not given),1.4%
2,O=C(Nc1ccc(N2CCN(C(=O)c3ccccc3)CC2)c(Cl)c1)c1ccco1,-4.5%
3,Cc1ccnc(NS(=O)(=O)c2ccc(Oc3ccccc3)cc2)c1,7.3%
4,CCN(CC)CCNC(=O)c1c(O)c2c([nH]c1=O)CCCC2,0.6%
5,COCCOC(=O)c1[nH]c2c(c1C)C(=O)CC(c1ccc(N(C)C)cc1)C2 (stereo not given),-0.7%
6,O=C1C2CCCN2C(c2cccc(F)c2)N1c1cccc(Cl)c1 (stereo not given),8.3%
7,COc1ccc(-c2cc(-c3cccs3)c(C#N)c(SCC(=O)NCc3ccccc3)n2)cc1,-5.2%
8,Nc1[nH]c(=S)[nH]c(=O)c1-c1ccccc1,-5%
9,Cc1cccc(OCC(=O)NCCN2CCOCC2)c1,5.4%
10,COc1ccccc1CC(=O)N1CCN(c2cccc(C(F)(F)F)c2)CC1,-8.5%
11,N#CC(c1ccc(Cl)cc1)c1ccc2c(C(F)(F)F)cc(C(F)(F)F)nc2n1 (stereo not given),51.3% (active)
12,COc1ccc(C2C3=C(Nc4ncnn42)c2ccccc2CC3)cc1OC (stereo not given),-2.9%
13,COc1cc(C#N)ccc1OCC(=O)c1ccc2c(c1)OCCO2,-5.9%
14,CCC(=O)Nc1ccc(OC)cc1OC,-3.2%
15,CCc1ccc(OC)c(S(=O)(=O)Nc2ccccc2C)c1,3.8%
16,CCC(=O)Nc1nonc1-c1nc2ccccc2n1Cc1cccc2ccccc12,56.3% (active)
17,O=C(Nc1cccc(NC(=O)c2cccnc2Cl)c1)c1ccco1,-4%
18,O=C(NCC(c1cccnc1)N1CCN(c2ccccc2)CC1)OCc1ccccc1 (stereo not given),3.4%
19,Cc1cc(C)cc(OC(=O)N2CCOCC2)c1,3.6%
20,CCn1c(CC(=O)Nc2ccc(C)c(Cl)c2)nnc1SCC(=O)Nc1nc(C)cs1,-12.9%
21,COc1cccc(-c2ccc(=O)n(CC(=O)NCCN3CCOCC3)n2)c1,-0.6%
22,CCOC(=O)N1CCN(C(=O)c2cc(-c3ccc(OCC)cc3)nc3ccccc23)CC1,54.9% (active)

row,Structure (SMILES),cytotoxicity
1,CC(/C=N/NC(=O)c1ccc(Br)cc1)=C\c1ccccc1,-15.4%
2,Cc1cc2c(c(C)nn2-c2ccccc2)c(=O)o1,-11.4%
3,O=C(N1CCOCC1)C12CC3CC(C1)CC(C(=O)N1CCOCC1)(C3)C2,-17.8%
4,CCN(CC)c1ccc(-c2nn3c(-c4ccccc4OC)nnc3s2)cc1,50.1% (active)
5,CCCCS(=O)(=O)/C=C\C=C/S(=O)(=O)CCCC,94% (active)
6,Cc1nn(-c2ccc(F)cc2)c2sc(C(=O)N3CCCCCC3)cc12,-14%
7,c1ccc(CCn2c(C3CC3)nc3ccccc32)cc1,-16.9%
8,O=C(c1cccs1)c1no[n+]([O-])c1C(=O)c1cccs1,73.8% (active)
9,N#CC1C(C#N)N2CCCN2C1c1ccc(Cl)cc1 (stereo not given),-17.9%
10,CC(=O)Nc1ccccc1-c1nn[nH]n1,-11.5%
11,CSc1cc(-c2ccccc2)n(Cc2c(Cl)cccc2Cl)c(=O)c1C#N,58.7% (active)
12,Brc1ccc(-c2cn3cccnc3n2)cc1,9.4%
13,COCc1cc(C)nc(SCC(=O)Nc2cccc(C)c2C)c1C#N,-2%
14,O=C(N/N=C/C(Br)=C/c1ccccc1)c1n[nH]c2c1CCC2,66.4% (active)
15,CCCOc1ccccc1C1CC(=O)NC2=C1C(=O)CCC2 (stereo not given),39.4%
16,O=C(NC1=NCCS1)c1ccncc1,-1.5%
17,CC(C)CCOc1ccc(C(=O)O)cc1,-1.4%
18,CCCCCCSc1cc(C)nc2ncnn12,-4.5%
19,Cc1c(NC(=O)CSc2ccccn2)c(=O)n(-c2ccccc2)n1C,1.3%
20,CCCCS(=O)(=O)/C=C\C1C2C=CC(C2)C1S(=O)(=O)CCCC (stereo not given),-14.4%
21,Cc1ccc(C)c(NC2=NC3(CCCCC3)N=C(N)N2)c1,4.3%
